# Measurements as given in PubChem BioAssay (Tox21).
# Results filed as inconclusive are left out. Entries that show only a call come without a potency. Unmarked numbers belong to inactive results. Activity calls are given as the source filed them. The call rests on the fitted dose curve; in most records, active means well fitted inhibition curve with a large enough effect in the repeat runs; inconclusive means weak or mixed curves; inactive means no such curve, though single readings can be large or run the other way.
# Biological target: Androgen receptor (Homo sapiens) (UniProt P10275)
# Test: qHTS assay to identify small molecule antagonists of the androgen receptor (AR) signaling pathway using the MDA cell line in the presence of 0.5 nM R1881 (AID 1259243); further: potency means the concentration at half of the fitted maximal effect
# Details: MDA-kb2 MMTV-luciferase, R1881 0.5 nM, 16 h; series mostly up to 42.5 µM
# Outline: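 Reporter cells cultured without CO2 receive test chemicals, then 0.5 nM R1881 final; after 16 hr at 37C, ONE-Glo is added and light output recorded.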
# Further: nearly all actives have a fitted effect of over 50% in size.
# Androgen receptor (Homo sapiens), sequence (P10275 whole entry, looked up): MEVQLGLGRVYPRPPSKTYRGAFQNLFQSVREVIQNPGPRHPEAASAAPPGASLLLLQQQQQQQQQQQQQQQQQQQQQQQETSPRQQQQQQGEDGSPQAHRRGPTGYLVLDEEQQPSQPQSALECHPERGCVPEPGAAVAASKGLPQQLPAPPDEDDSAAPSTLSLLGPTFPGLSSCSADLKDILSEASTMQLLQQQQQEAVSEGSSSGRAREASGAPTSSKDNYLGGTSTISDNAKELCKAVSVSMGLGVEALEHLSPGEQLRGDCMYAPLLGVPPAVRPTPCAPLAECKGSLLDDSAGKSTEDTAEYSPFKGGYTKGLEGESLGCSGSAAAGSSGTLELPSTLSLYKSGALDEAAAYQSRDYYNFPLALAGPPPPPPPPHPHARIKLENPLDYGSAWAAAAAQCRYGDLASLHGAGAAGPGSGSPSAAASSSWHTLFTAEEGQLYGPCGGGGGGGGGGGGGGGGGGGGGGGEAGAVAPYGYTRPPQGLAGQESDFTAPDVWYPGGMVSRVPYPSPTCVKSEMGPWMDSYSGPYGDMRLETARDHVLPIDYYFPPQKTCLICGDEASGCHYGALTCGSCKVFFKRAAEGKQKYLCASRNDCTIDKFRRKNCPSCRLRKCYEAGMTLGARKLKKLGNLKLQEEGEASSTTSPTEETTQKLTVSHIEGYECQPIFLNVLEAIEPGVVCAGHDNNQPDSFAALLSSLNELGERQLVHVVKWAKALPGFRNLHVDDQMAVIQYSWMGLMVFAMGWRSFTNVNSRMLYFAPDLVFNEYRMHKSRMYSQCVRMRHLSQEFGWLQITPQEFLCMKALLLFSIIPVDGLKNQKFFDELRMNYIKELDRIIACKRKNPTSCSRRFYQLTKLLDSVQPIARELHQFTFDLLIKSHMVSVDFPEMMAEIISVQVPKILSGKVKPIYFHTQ
row,SMILES,Potency
1,CC1=NN(c2cccc(S(=O)(=O)O)c2)C(=O)C1,inactive
2,Cc1onc(-c2c(Cl)cccc2Cl)c1C(=O)Cl,inactive
3,CC(=O)O[C@@]12CO[C@@H]1C[C@H](O)[C@@]1(C)C(=O)[C@H](O)C3=C(C)[C@@H](OC(=O)[C@H](O)[C@@H](NC(=O)OC(C)(C)C)c4ccccc4)C[C@@](O)([C@@H](OC(=O)c4ccccc4)[C@H]21)C3(C)C,inactive
4,CCCCOCCOC(=O)COc1cc(Cl)c(Cl)cc1Cl,inactive
5,COC(=O)Nc1ccc(Cl)c(Cl)c1,6.82 µM (active)
6,Cc1nc2ccc(CN(C)c3ccc(C(=O)N[C@@H](CCC(=O)O)C(=O)O)s3)cc2c(=O)[nH]1,inactive
7,O=S(=O)(O)c1cc(O)c(O)c(S(=O)(=O)O)c1,inactive
8,CCCOC(=O)CC,inactive

# Biological target: Estrogen receptor (Homo sapiens) (UniProt P03372)
# Test: qHTS assay to identify small molecule antagonists of the estrogen receptor alpha (ER-alpha) signaling pathway using the BG1 cell line in the presence of 0.1 nM 17-beta-estradiol (AID 1259244)
# Details: VM7Luc4E2 (BG1) ERE-luciferase, antagonist mode, 0.1 nM E2, 22 h; series mostly up to 92.4 µM
# Outline: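 Estradiol at 0.1 nM (final) stimulates the endogenous ER-alpha of VM7Luc4E2 cells carrying an ERE-driven luciferase; compounds are co-incubated 22 h at 37C and luciferase output quantified by luminescence.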
# Estrogen receptor (Homo sapiens), sequence (P03372 whole entry, looked up): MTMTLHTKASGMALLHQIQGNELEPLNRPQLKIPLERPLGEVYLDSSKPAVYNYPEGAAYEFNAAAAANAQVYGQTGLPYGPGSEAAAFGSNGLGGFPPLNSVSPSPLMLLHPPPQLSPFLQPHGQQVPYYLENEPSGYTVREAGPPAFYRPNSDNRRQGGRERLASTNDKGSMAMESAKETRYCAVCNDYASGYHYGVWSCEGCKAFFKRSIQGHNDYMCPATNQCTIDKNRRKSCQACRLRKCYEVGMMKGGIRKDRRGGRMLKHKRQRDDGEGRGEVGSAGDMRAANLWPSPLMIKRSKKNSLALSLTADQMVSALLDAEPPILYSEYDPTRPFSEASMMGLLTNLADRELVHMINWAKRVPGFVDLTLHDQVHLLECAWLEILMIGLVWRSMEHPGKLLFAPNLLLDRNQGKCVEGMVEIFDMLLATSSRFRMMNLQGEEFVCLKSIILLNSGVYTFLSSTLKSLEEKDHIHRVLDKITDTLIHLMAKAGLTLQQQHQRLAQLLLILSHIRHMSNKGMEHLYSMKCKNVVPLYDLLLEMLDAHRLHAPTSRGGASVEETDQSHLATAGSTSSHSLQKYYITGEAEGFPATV
SMILES,outcome,"activity change, negative = inhibition"
CC(=O)NC(=O)c1ccccc1O,inactive,
CC1=NN(c2cccc(S(=O)(=O)O)c2)C(=O)C1,inactive,
CN(C)C(=O)Oc1ccc[n+](C)c1,inactive,
C=CC(C)(CCC=C(C)C)OC(=O)CC (stereo not given),inactive,
CC1=CCC(O)(C(C)C)CC1 (stereo not given),inactive,
Cc1onc(-c2c(Cl)cccc2Cl)c1C(=O)Cl,inactive,
CCCC(=O)O[C@]1(C(=O)CC)CC[C@H]2[C@@H]3CCC4=CC(=O)CC[C@]4(C)[C@H]3[C@@H](O)C[C@@]21C,inactive,
CC(=O)O[C@@]12CO[C@@H]1C[C@H](O)[C@@]1(C)C(=O)[C@H](O)C3=C(C)[C@@H](OC(=O)[C@H](O)[C@@H](NC(=O)OC(C)(C)C)c4ccccc4)C[C@@](O)([C@@H](OC(=O)c4ccccc4)[C@H]21)C3(C)C,inactive,
Nc1ccn([C@@H]2O[C@H](CO)[C@@H](O)C2(F)F)c(=O)n1,inactive,
CCCCOCCOC(=O)COc1cc(Cl)c(Cl)cc1Cl,inactive,
CCOCC(C)O (stereo not given),inactive,
CC(C)COC(=O)c1ccc(N)cc1,inactive,
CC(COc1ccccc1)NN (stereo not given),inactive,
CCCCCCCCCCOc1cc2c(=O)c(C(=O)OCC)c[nH]c2cc1OCC,,-1.66% [at 8.39 µM]
C[N+]1(C)[C@@H]2CC(OC(=O)[C@H](CO)c3ccccc3)C[C@H]1[C@@H]1O[C@@H]12 (stereo not given in full),inactive,
CC(C)c1ccc2ncccc2c1,inactive,
CCCCCC(=O)OCCc1ccccc1,inactive,
C=CCCCCCCCCC(=O)OCC,inactive,
CN1CC(=O)N/C1=N/C(=O)Nc1cccc(Cl)c1,inactive,
O=S(=O)(O)c1cc(O)c(O)c(S(=O)(=O)O)c1,inactive,
CCOC(=O)CCC(=O)OCC,inactive,
CCCOC(=O)CC,inactive,
